Compound activity deposited in PubChem BioAssay by several laboratories.
This is a sample that favours compounds with a hit; in the whole collection about 5.2% have one here.
ALR inh: inhibitors of human sulfhydryl oxidase ALR | inhibition, % (test concentration not listed) | purified ALR, DTT oxidation, H2O2 HRP-luminol luminescence | AID 485317 | hit rate 3.8% among 290,000;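 active = mean replicate inhibition above about 79%, with every replicate also reaching it, limit read from the data; inconclusive = only one of the two criteria met; inactive = mean below limit and not every replicate reaching it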
Target sequence (P55789 whole entry, looked up): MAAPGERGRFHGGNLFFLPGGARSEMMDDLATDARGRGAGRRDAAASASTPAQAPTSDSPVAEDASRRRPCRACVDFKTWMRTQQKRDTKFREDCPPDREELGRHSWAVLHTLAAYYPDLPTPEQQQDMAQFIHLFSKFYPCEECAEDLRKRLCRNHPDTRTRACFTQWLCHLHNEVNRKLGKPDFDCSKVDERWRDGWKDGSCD
A3A deaminase: inhibitors of human APOBEC3A DNA deaminase; P31941; recombinant A3A, FAM/TAMRA ssDNA deamination fluorescence; inhibition, % at 20 µM; hit rate 0.41% among 330,000;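 active = at least 40% inhibition at 20 µM here, with at most 30% in a related deaminase screen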
Target sequence (P31941 whole entry, looked up): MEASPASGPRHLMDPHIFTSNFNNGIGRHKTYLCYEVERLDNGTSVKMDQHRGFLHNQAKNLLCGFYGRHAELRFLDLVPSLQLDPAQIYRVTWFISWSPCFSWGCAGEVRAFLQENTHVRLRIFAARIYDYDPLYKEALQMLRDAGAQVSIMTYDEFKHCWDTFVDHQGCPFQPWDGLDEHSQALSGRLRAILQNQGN
Yeast superoxide: caloric restriction mimetics inhibiting age-related superoxide in yeast. S. cerevisiae aged cells, superoxide DHE fluorescence; stronger effect = lower value. superoxide response (% of plate mean), % at 10 µM. hit rate 0.18% among 330,000. AID 2690;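 active = superoxide response under a set limit, about three screen SD below normal, cut at about 65% in these data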;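 note: yeast aged for seven days with compound at 30 °C before DHE staining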
A3G deaminase: inhibitors of human APOBEC3G DNA deaminase; Q9HC16; AID 493012; hit rate 0.28% among 330,000; recombinant A3G, ssDNA deamination FAM/TAMRA fluorescence; inhibition, % at 20 µM;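 active = inhibition of at least 40% at 20 µM, with no more than 30% in the related APOBEC3A deaminase screen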
M18AAP inhibitor: PfM18AAP enzyme inhibition; recombinant PfM18AAP, H-Glu-NHMec fluorogenic cleavage; hit rate 1.2% among 290,000; AID 1822; inhibition, % at 7.35 µM;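 active = inhibition above the campaign mean inhibition over all tested compounds plus 3 SD, cut at about 28% in these data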
CendR NRP1 mod: alters CendR peptide binding to human NRP-1; O14786; FAM-RPARPAR peptide binding to NRP-1, fluorescence polarization; inhibition, % at 25 µM; hit rate 0.85% among 360,000; AID 602438;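 active = inhibition or corrected inhibition above about 18%, plus a signal ratio from 0.5 to 1.5, limit read from the data, passing the limit was not always enough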
Of the large screens only hits and unclear results are named; the others gave an inactive call.

O=C(NC(Cc1ccccc1)C(=O)O)/C(=C\c1ccc(Cl)cc1)NC(=O)c1ccccc1 (stereo not drawn)	none
O=C(Nc1cccnc1)C1CCCN1S(=O)(=O)c1ccc(Cl)c(Cl)c1 (stereo not drawn)	none
Clc1cc2c(c(CSc3nc4ccccc4n4cccc34)c1)OCOC2	none
O=C(Nc1ccccc1N1CCCC1)c1ccc(Br)o1	ALR inh 98.4
CC(=O)Nc1ccc(S(=O)(=O)n2nc(-c3ccc(C)cc3)nc2N)cc1	none
CCN(CC)S(=O)(=O)c1cc(NC(=O)C(C)N2CCc3ccccc32)ccc1C (stereo not drawn)	none
Cc1cc(-c2ccc(S(=O)(=O)NCc3ccc(Cl)cc3)cc2)on1	CendR NRP1 mod 28 (no result: ALR inh, A3A deaminase, Yeast superoxide, A3G deaminase, M18AAP inhibitor)
O=S(=O)(NCc1ccccc1)c1ccccc1NCCc1ccccc1	Yeast superoxide 52 (no result: ALR inh, M18AAP inhibitor)
CCNC(=O)C1(C)CCCN(C(=O)c2nc(C)oc2C)C1 (stereo not drawn)	CendR NRP1 mod 24.5 (no result: ALR inh, A3A deaminase, Yeast superoxide, A3G deaminase, M18AAP inhibitor)
Cc1ccccc1Oc1ccc2c(c1)[C@@H]1C[C@H](N(C)C(=O)Nc3cc(Cl)cc(Cl)c3)[C@H]([C@H](C)O)C(=O)N1CC2	CendR NRP1 mod 35 (no result: ALR inh, A3A deaminase, Yeast superoxide, A3G deaminase, M18AAP inhibitor)
CCn1c(CNC(=O)c2ccccc2F)nnc1SCc1nc2ccccc2c(=O)[nH]1	none (no result: CendR NRP1 mod)
COc1ccc2[nH]c3c(N4CCN(Cc5ccc6c(c5)OCO6)CC4)ncnc3c2c1	ALR inh 97
Cc1cc(Br)c2c(c1)[C@](O)(c1cn(C)c3ccccc13)C(=O)N2C	none (no result: ALR inh, A3A deaminase, Yeast superoxide, A3G deaminase, M18AAP inhibitor)
N#C/C(=N\Nc1ccccc1)C(=N)N1CCCCC1	ALR inh 99
O=C1OC(Nc2ccc(F)c([N+](=O)[O-])c2)c2ccccc21 (stereo not drawn)	none (no result: ALR inh)
CC1CCC(NC(=O)COC(=O)c2cccnc2Cl)CC1 (stereo not drawn)	CendR NRP1 mod 24 (no result: ALR inh, M18AAP inhibitor)
O=S(=O)(c1ccccc1)N1CCN(Cc2nnc(-c3ccccc3)o2)CC1	none (no result: ALR inh, A3A deaminase, Yeast superoxide, A3G deaminase, M18AAP inhibitor)
CC1(C)CN(O)CCN1O	CendR NRP1 mod 25
O=C(NCCCN1CCCC(O)C1)c1cc(COc2ccc(F)cc2F)on1 (stereo not drawn)	CendR NRP1 mod 40
COc1ccccc1-n1c(C)nnc1SCC(N)=O	none
COc1ccccc1C(=O)Nc1nc(-c2cccs2)c(NC(C)=O)s1	none
NC(=S)N/N=C/c1cc([N+](=O)[O-])ccc1OCCOc1ccccc1	CendR NRP1 mod 25
O=C(CSC1=NCCS1)Nc1ccc(S(=O)(=O)NC2CCCCC2)cc1	ALR inh 98
O=C(c1ccc(Br)cc1)c1cc2ccc(O)cc2oc1=O	ALR inh 96.8
COCCNC(=O)C(=O)c1cc(C)n(-c2ccc([N+](=O)[O-])cc2)c1C	ALR inh 97
COc1ccc2[nH]c(C)c(CCN3C(=O)C4C5C=CC(C5)C4C3=O)c2c1 (stereo not drawn)	ALR inh 96
C=CCn1c(SCc2csc(-c3ccc(Cl)cc3)n2)nnc1-c1ccccc1OC	ALR inh 81.5
COc1ccc(CCNC(=O)CSc2nc(N)c3c(C)c(C)oc3n2)cc1OC	none
CCCc1cc(C(=O)N2CCCC(N3CCN(c4ccc(F)cc4)CC3)C2)no1 (stereo not drawn)	ALR inh 98
O=C(CCS(=O)(=O)c1ccc(Br)cc1)N1CCN(c2ccccc2Cl)CC1	none
O=C(COC(=O)c1ccccc1)NCCCCc1ccccc1	none (no result: ALR inh, A3A deaminase, Yeast superoxide, A3G deaminase, M18AAP inhibitor)
S=c1[nH]nc(-c2ccccc2)n1/N=C/c1ccc(Cl)cc1	none (no result: A3A deaminase, A3G deaminase)
O=C(CSc1ccc2c(c1)OCCO2)Nc1ncc(Cl)cc1Cl	none
CCn1c(-c2ccc(C(C)(C)C)cc2)n[nH]c1=S	none
COc1ccc(CNC(=O)CCCn2nc(C)n3ccnc3c2=O)cc1	none
COC(=O)c1ccc(CN2[C@H](C(=O)OC)C[C@@]3(O)[C@H](O)[C@H](O)[C@H](O)C[C@@H]23)cc1	none (no result: M18AAP inhibitor)
CC(=O)Nc1ccc(S(=O)(=O)N[C@@H](C)C(=O)N2CCN(c3ccccn3)CC2)cc1	ALR inh 98.9 (no result: M18AAP inhibitor)
CCOc1ccc(NC(=S)N2c3ccccc3CC2C)cc1 (stereo not drawn)	none
Cc1cc(NC(=O)CN(C)CC(=O)Nc2ccc(Cl)cc2)no1	CendR NRP1 mod 19 (no result: M18AAP inhibitor)
CC1(N(O)C=C2C=CC(=O)C=C2)CCCCC1=O (stereo not drawn)	ALR inh 99
CCOc1cc(/C=C2/C(=O)ON=C2C)ccc1O	ALR inh 99
O=C(O)CCn1c(-c2ccccc2)cc2c1CCCC2=O	M18AAP inhibitor 29
COc1cc(/C=N/NC(=O)Cn2cnc3ccccc3c2=O)ccc1O	ALR inh 84
O=C(CNS(=O)(=O)c1ccc2ccccc2c1)OCc1csc(-c2ccccc2)n1	ALR inh 99
COC(=O)c1cc2c(C)nn(-c3ccccc3)c2s1	CendR NRP1 mod 31
C=CCn1c(SCC(=O)Nc2cc(OC)c(NC(=O)c3ccco3)cc2OC)nnc1-c1ccncc1	none
